Laboratory results published in PubChem BioAssay (EPA / NIEHS).
Results filed as inconclusive are left out. Calls of active or inactive are those of the source. The calls were made as follows: active = hit-call score of the fitted dose curve at least 0.9, where 1 is the maximum; inconclusive = response in the unintended direction; inactive = score below 0.9.

Test: Tanguay_ZF_120hpf_OTIC_legacy: (Legacy) Oregon State University Tanguay Lab 120 Hour Post-fertilization zebrafish Assay for Otic Vesicle Malformation (AID 2283639)
Method in brief: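 Otic vesicle malformation is read as a yes/no morphology call at 120 hpf. Exposure is static at 28C with 0.64% (vol/vol) DMSO; embryos that die are excluded from non-mortality endpoints.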

Structure (SMILES)	outcome	AC50
Cc1cc(-c2ccc(N)c(C)c2)ccc1N	inactive	
CCOC(=O)C(O)(c1ccc(Cl)cc1)c1ccc(Cl)cc1	inactive	
NS(=O)(=O)C(F)(F)C(F)(F)C(F)(F)C(F)(F)C(F)(F)C(F)(F)C(F)(F)C(F)(F)F	inactive	
CC(c1ccc(O)cc1)(c1ccc(O)cc1)c1ccc(O)cc1	inactive	
CN(C)CCO	inactive	
c1cc2ccc3cccc4ccc(c1)c2c34	inactive	
ClC1=C(Cl)[C@]2(Cl)[C@@H]3[C@@H](Cl)[C@H]4O[C@H]4[C@@H]3C1(Cl)C2(Cl)Cl	inactive	
Oc1ccc(C(c2ccc(O)cc2)(C(F)(F)F)C(F)(F)F)cc1		51.7 µM (active)
C=CC(=O)NCNC(=O)C=C	inactive	
Cc1ccc(O)c(C)c1	inactive	
CC(C)C(=O)OCC(C)(C)C(OC(=O)C(C)C)C(C)C (stereo not drawn)	inactive	
O=NN(c1ccccc1)c1ccccc1	inactive	
O=C(N[C@H]1CN2CCC1CC2)c1cc2ccoc2cn1	inactive	
CO/C=C(/C(=O)OC)c1ccccc1COc1cccc(C(F)(F)F)n1		12.7 µM (active)
CCC(C)c1cc([N+](=O)[O-])cc([N+](=O)[O-])c1O (stereo not drawn)	inactive	
COS(=O)(=O)OC	inactive	
Nc1ccc(-c2ccc(N)cc2)cc1	inactive	
Cc1cccc([N+](=O)[O-])c1	inactive	
O=C(O)C(F)(F)C(F)(F)C(F)(F)C(F)(F)C(F)(F)C(F)(F)C(F)(F)C(F)(F)F	inactive	
CCCCCCCCCC[N+](C)(C)CCCCCCCCCC	inactive	
CC(C)(c1ccccc1)c1ccc(O)cc1	inactive	
ClC1=C(Cl)[C@]2(Cl)[C@@H]3[C@H]4C[C@H]([C@@H]5O[C@H]45)[C@@H]3[C@@]1(Cl)C2(Cl)Cl	inactive	
Clc1ccc(Cl)cc1	inactive	
Oc1c(Cl)c(Cl)c(Cl)c(Cl)c1Cl	inactive	
C[C@]12CCC(=O)C=C1CC[C@@H]1[C@@H]2CC[C@@]2(C)[C@H]1CC[C@]2(C)O	inactive	
O=C(NC(=O)c1c(F)cccc1F)Nc1cc(Cl)c(OC(F)(F)C(F)F)c(Cl)c1	inactive	
Clc1ccc(C(c2ccccc2Cl)C(Cl)(Cl)Cl)cc1 (stereo not drawn)	inactive	

Test: Tanguay_ZF_120hpf_PE_legacy: (Legacy) Oregon State University Tanguay Lab 120 Hour Post-fertilization zebrafish Assay for Pericardial Edema (AID 2283640);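 as to AC50: potency for increased incidence of pericardial edema versus DMSO baseline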
Method in brief: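 Zebrafish larvae are exposed from early development to 120 hpf at 28C, with 0.64% DMSO final. Each surviving larva receives a yes/no pericardial edema call by brightfield imaging, analysed relative to the DMSO baseline.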

Structure (SMILES)	outcome	AC50
Cc1cc(-c2ccc(N)c(C)c2)ccc1N	inactive	
CCOC(=O)C(O)(c1ccc(Cl)cc1)c1ccc(Cl)cc1	inactive	
ClC(Cl)=C(c1ccc(Cl)cc1)c1ccc(Cl)cc1	inactive	
NS(=O)(=O)C(F)(F)C(F)(F)C(F)(F)C(F)(F)C(F)(F)C(F)(F)C(F)(F)C(F)(F)F	inactive	
CN(C)CCO	inactive	
c1cc2ccc3cccc4ccc(c1)c2c34	inactive	
CCC(C)(c1ccc(O)cc1)c1ccc(O)cc1		43.4 µM (active)
ClC1=C(Cl)[C@]2(Cl)[C@@H]3[C@@H](Cl)[C@H]4O[C@H]4[C@@H]3C1(Cl)C2(Cl)Cl	inactive	
Oc1ccc(C(c2ccc(O)cc2)(C(F)(F)F)C(F)(F)F)cc1		37.7 µM (active)
C=CC(=O)NCNC(=O)C=C	inactive	
Cc1ccc(O)c(C)c1	inactive	
CC(C)(O)C(=O)Nc1ccc([N+](=O)[O-])c(C(F)(F)F)c1		23.2 µM (active)
C[C@]12CCC(=O)C=C1CC[C@@H]1[C@@H]2CC[C@]2(C)C(=O)CC[C@@H]12		36.3 µM (active)
CC(C)C(=O)OCC(C)(C)C(OC(=O)C(C)C)C(C)C (stereo not drawn)		28.8 µM (active)
O=NN(c1ccccc1)c1ccccc1	inactive	
O=C(N[C@H]1CN2CCC1CC2)c1cc2ccoc2cn1	inactive	
CO/C=C(/C(=O)OC)c1ccccc1COc1cccc(C(F)(F)F)n1		2.43 µM (active)
CCC(C)c1cc([N+](=O)[O-])cc([N+](=O)[O-])c1O (stereo not drawn)	inactive	
COS(=O)(=O)OC	inactive	
Nc1ccc(-c2ccc(N)cc2)cc1	inactive	
Cc1cccc([N+](=O)[O-])c1	inactive	
O=C(O)C(F)(F)C(F)(F)C(F)(F)C(F)(F)C(F)(F)C(F)(F)C(F)(F)C(F)(F)F	inactive	
CCCCCCCCCC[N+](C)(C)CCCCCCCCCC	inactive	
CC(C)(c1ccccc1)c1ccc(O)cc1	inactive	
ClC1=C(Cl)[C@]2(Cl)[C@@H]3[C@H]4C[C@H]([C@@H]5O[C@H]45)[C@@H]3[C@@]1(Cl)C2(Cl)Cl		39 µM (active)
Clc1ccc(Cl)cc1	inactive	
Oc1c(Cl)c(Cl)c(Cl)c(Cl)c1Cl	inactive	
O=C(NC(=O)c1c(F)cccc1F)Nc1cc(Cl)c(OC(F)(F)C(F)F)c(Cl)c1	inactive	
Clc1ccc(C(c2ccccc2Cl)C(Cl)(Cl)Cl)cc1 (stereo not drawn)	inactive	

Test: Tanguay_ZF_120hpf_BRAI_legacy: (Legacy) Oregon State University Tanguay Lab 120 Hour Post-fertilization zebrafish Assay for Brain Malformation (AID 2283641)
Method in brief: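 Static exposure of staged wild-type embryos until 120 hpf, kept at 28C with light excluded and final DMSO of 0.64% (vol/vol). Presence or absence of brain malformation was noted under brightfield; mortality precluded scoring.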

Structure (SMILES)	outcome	AC50
c1cc2ccc3cccc4ccc(c1)c2c34	inactive	
ClC1=C(Cl)[C@]2(Cl)[C@@H]3[C@@H](Cl)[C@H]4O[C@H]4[C@@H]3C1(Cl)C2(Cl)Cl	inactive	
C[C@]12CCC(=O)C=C1CC[C@@H]1[C@@H]2CC[C@]2(C)C(=O)CC[C@@H]12		49.8 µM (active)
O=NN(c1ccccc1)c1ccccc1	inactive	
CCC(C)c1cc([N+](=O)[O-])cc([N+](=O)[O-])c1O (stereo not drawn)	inactive	
Oc1c(Cl)c(Cl)c(Cl)c(Cl)c1Cl	inactive	
Clc1ccc(C(c2ccccc2Cl)C(Cl)(Cl)Cl)cc1 (stereo not drawn)	inactive	
